Results: PubChem BioAssay (EPA / NIEHS)
Activity calls are given as the source filed them. The calls were made as follows: active = hit-call score of the fitted dose curve at least 0.9, where 1 is the maximum; inactive = score below 0.9.

target: Heat shock factor protein 1 (Homo sapiens) (UniProt Q00613); assay: ATG_HSE_CIS: Attagene CIS-FACTORIAL HepG2 Assay for human Heat Shock Transcription Factor 1 (HSE) (AID 2282953); details: HepG2 HSE cis-reporter, Attagene RNA transcription; actives raise or lower the signal
Protocol: ATG_CIS is a cell-based, multiplexed-readout assay that uses HepG2, a human liver cell line, with measurements taken at 24 hours after chemical dosing in a 24-well plate.ATG_HSE_CIS is one of 52 assay component(s) measured or calculated from the ATG_CIS assay. It is designed to make measurements of mRNA induction, a form of inducible reporter, as detected with fluorescence intensity signals by Reverse transcription polymerase chain reaction (RT-PCR) and Capillary electrophoresis technology.Data from the assay component ATG_HSE_CIS was analyzed into 1 assay endpoint. This assay endpoint, ATG_HSE_CIS, was analyzed with bidirectional fitting relative to DMSO as the negative control and baseline of activity. Using a type of inducible reporter, measures of mRNA for gain or loss-of-signal activity can be used to understand the reporter gene at the transcription factor-level as they relate to the gene HSF1. Furthermore, this assay endpoint can be referred to as a primary readout, because this assay has produced multiple assay endpoints where this one serves a reporter gene function. To generalize the intended target to other relatable targets, this assay endpoint is annotated to the dna binding intended target family, where the subfamily is heat shock protein.
Human liver HepG2 cells are transiently transfected with multiple reporter transcription units (MRTUs) in 6-well plates using FuGene 6 reagent (Roche; 3 ml FuGene/1 mg DNA). The MRTU constructs are regulated by a cis-regulating element (promoter). […] A major difference between the CIS and TRANS system is that in CIS activities of endogenous TFs are measured, whereas the TRANS assay evaluates changes in activities of exogenous, chimeric NR-Gal4 proteins. […] At the end of 24 hour incubation, total RNA was isolated using TriZol reagent (Invitrogen). The isolated RNA is then reverse-transcribed using oligo(dT) primer and Mo-MLV reverse transcriptase (Invitrogen) with DNAse I (Ambion) treatment for 30 min. The one-tenth of the produced cDNA was amplified by PCR using Taq DNA polymerase (Invitrogen) and two reporter sequence-specific primers. The PCR products were fluorescently labeled by primer extension with 6-arboxyfluorescein (6-FAM) 5'-labeled reporter sequence-specific primer (2 min at 95 C, 20 s at 68 C and 10 min at 72 C) and these products were digested with 5U of HpaI (New England Biolabs) for 2h at 37 C. The fragments were purified using Qiaquick PCR columns (Qiagen), analyzed on an ABI 3130xL genetic analyzer (Applied Biosystems) with peak positions identified by using a set of X-rhodamine (ROX)-labeled MapMarker1000 molecular weight standards (BioVentures). The raw capillary electrophoresis data was processed using Attagraph software (Attagene).

Heat shock factor protein 1 (Homo sapiens), sequence (Q00613 whole entry, looked up): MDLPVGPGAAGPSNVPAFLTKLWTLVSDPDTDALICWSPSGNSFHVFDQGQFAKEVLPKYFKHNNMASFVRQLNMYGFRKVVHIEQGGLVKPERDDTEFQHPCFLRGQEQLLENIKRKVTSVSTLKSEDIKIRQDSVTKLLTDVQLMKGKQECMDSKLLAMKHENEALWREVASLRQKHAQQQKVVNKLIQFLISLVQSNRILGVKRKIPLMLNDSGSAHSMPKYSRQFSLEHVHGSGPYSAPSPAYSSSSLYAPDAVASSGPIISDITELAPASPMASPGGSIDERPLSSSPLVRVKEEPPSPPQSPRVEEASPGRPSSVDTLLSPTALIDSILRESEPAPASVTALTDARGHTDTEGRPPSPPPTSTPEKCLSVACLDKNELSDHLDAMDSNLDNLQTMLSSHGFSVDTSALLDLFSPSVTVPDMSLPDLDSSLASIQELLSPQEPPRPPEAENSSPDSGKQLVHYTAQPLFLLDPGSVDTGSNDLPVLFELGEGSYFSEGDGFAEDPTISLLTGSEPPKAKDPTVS

| SMILES | AC50 | outcome |
| --- | --- | --- |
| c1ccc2sc(SNC3CCCCC3)nc2c1 | 159 µM (active) |  |
| CN(N=O)C(N)=O |  | inactive |
| Cc1cc(C)cc(C)c1 |  | inactive |
| NNCCO |  | inactive |
| Nc1ccc(Br)cc1 |  | inactive |
| CCOP(=S)(OCC)Oc1ccc(Cl)cc1Cl |  | inactive |
| N#Cc1ccc(Cl)cc1 |  | inactive |
| O=S1(=O)OC(c2cc(Br)c(O)c(Br)c2)(c2cc(Br)c(O)c(Br)c2)c2ccccc21 |  | inactive |
| CN(CCCC(O)c1cccnc1)N=O (stereo not given) |  | inactive |
| O=C(O)COc1cc(Cl)c(Cl)cc1Cl |  | inactive |
| Brc1ccc(Oc2c(Br)cc(Br)cc2Br)c(Br)c1 |  | inactive |
| CNC(=O)O/N=C/C(C)(C)S(C)(=O)=O |  | inactive |
| CC(O)(CS(=O)(=O)c1ccc(F)cc1)C(=O)Nc1ccc(C#N)c(C(F)(F)F)c1 (stereo not given) |  | inactive |
| O=[N+]([O-])c1cccc2ccccc12 |  | inactive |
| CCC[CH2][Sn]([CH2]CCC)([CH2]CCC)[CH2]CCC | 17.1 µM (active) |  |
| CC(C)(c1ccc(O)c(-c2ccccc2)c1)c1ccc(O)c(-c2ccccc2)c1 |  | inactive |
| COc1ccc(N)cc1 |  | inactive |
| CCOCn1c(-c2ccc(Cl)cc2)c(C#N)c(Br)c1C(F)(F)F | 53.2 µM (active) |  |
| O=[N+]([O-])c1cc([As](=O)(O)O)ccc1O |  | inactive |
| CC(C)(C)c1ccccc1O |  | inactive |

| SMILES | AC50 | outcome |
| --- | --- | --- |
| CCOC(=O)c1ccccc1S(=O)(=O)NC(=O)Nc1nc(Cl)cc(OC)n1 |  | inactive |
| Cc1cc(-c2cc(C)c(N)c(C)c2)cc(C)c1N |  | inactive |
| N#Cc1ccccc1N |  | inactive |
| CCC[CH2][Sn]([Cl])([Cl])[CH2]CCC | 0.818 µM (active) |  |
| Cc1ccccc1OP(=O)(Oc1ccccc1)Oc1ccccc1 |  | inactive |
| Oc1cccc(-c2ccccc2)c1 |  | inactive |
| Cc1cc(Cl)ccc1N |  | inactive |
| C#CCOC(=O)/C=C(C)/C=C/CC(C)CCCC(C)C (stereo not given) |  | inactive |
| CCCCS(=O)(=O)Cl |  | inactive |
| Nc1cccnc1 |  | inactive |
| O=S(=O)(F)C(F)(F)C(F)(F)C(F)(F)C(F)(F)F |  | inactive |
| CC1CC(=O)O1 (stereo not given) |  | inactive |
| CCOP(=S)(OCC)OP(=S)(OCC)OCC |  | inactive |
| O=S1OC[C@@H]2[C@H](CO1)[C@]1(Cl)C(Cl)=C(Cl)[C@@]2(Cl)C1(Cl)Cl (stereo not given in full) |  | inactive |
| Cc1cc(C(F)(C(F)(F)F)C(F)(F)F)ccc1NC(=O)c1cccc(I)c1C(=O)NC(C)(C)CS(C)(=O)=O |  | inactive |
| NC(=O)c1ccc(N)nc1 |  | inactive |
| CCOC(=O)CC(=O)CCl | 146 µM (active) |  |
| CC(=O)C(F)(F)C(F)(F)F |  | inactive |
| CCCCCCCCCCCCBr |  | inactive |
| CCCCC(CC)C(=O)Cl (stereo not given) |  | inactive |
